Among all 69,000 compounds or so, about 8,600 (12%) showed an effect of 50% or more. This excerpt belongs to a sample that is enriched for strong results.
tested on: Plasmodium berghei; assay: Screen against P. berghei liver stage (PbLuc), transformed with Luciferase, at 10uM; format: functional, HepG2; settings: tested at 10 uM

Compound	INHIBITION [%]
Cc1ccsc1[C@@H]1CCN(C(=O)CCc2nc3ccccc3[nH]2)C[C@H]1O	-27.5
Cc1cc(NC(=O)Cn2ccc(-c3ccc4c(c3)OCO4)n2)n(C)n1	13.8
Cc1cnn(CC2CCCN2Cc2cc(=O)n3cccc(C)c3n2)c1 (configuration not stated)	42.9
Cc1nsc(C(=O)NCCc2ccc(S(N)(=O)=O)cc2)n1	69.5
CC(=O)NCc1noc2c1CN(Cc1ccsc1)CC2	64.5
COc1cc(C2CC(=O)Nc3c2nc2n3CCCC2)cc2c1OCO2 (configuration not stated)	34
O=C1NC(c2cnc(C3CCC3)s2)Nc2ccccc21 (configuration not stated)	-90.1
O=C(C1=CCCC1)N1CCC[C@]2(C[C@@H](Oc3ncccc3F)CO2)C1	23.5
CCc1ncc2c(n1)CN(CCCc1nc3ccccc3o1)CC2	38.5
O=C(NCC(O)COc1ccccc1)Nc1nncs1 (configuration not stated)	53.1
CCOC(=O)CN1CCC(C(=O)c2cc(F)ccc2F)CC1	32.6
CCc1ccccc1OCC(=O)N1CCOCC1c1ncon1 (configuration not stated)	60.5
Cc1noc(C)c1CN(C)c1nc(C2CCCC2)nc2c1cnn2C	20
Cc1nc(CCNC(=O)CC2CCN(C(C)C)CC2)sc1Cl	60.9
CNC(=O)C1CN(c2ccc(F)cc2)CCN1 (configuration not stated)	41.5
COCc1ccccc1C(=O)NS(=O)(=O)c1ccc2c(c1)CCC(=O)N2	25.5
NC(=O)c1cc(C2CCCN(CCCOc3ccc(F)cc3)C2)n[nH]1 (configuration not stated)	14.22
O=c1n(CCNc2cccc3ccccc23)nc2ccccn12	65.2
CN(C)[C@H]1COC[C@@H]2CN(Cc3ccc4c(c3)OCO4)C[C@@H]21	12.1
COc1nn(C)c2c1CCCN(S(=O)(=O)c1cccc(F)c1)C2	-31.3
CNC(=O)CCCNCc1c(C)nn(CC(C)C)c1N(C)C	53.3
Cc1nc(CCCNC(=O)Nc2cc(F)cc(F)c2)n[nH]1	55.5

Compound	INHIBITION [%]
CCc1cnc2c(c1Nc1ccncc1)c(=O)n(C)c(=O)n2C	27.6
Cc1cc(C)n(C(=O)c2cn(C)nc2S(=O)(=O)N2CCSCC2)n1	56.5
Cc1oc(-c2cccc(F)c2F)nc1CN(C)CCO	11.3
CN1CCN(CCOc2ccc(NC(=O)c3ccoc3)cc2)CC1	-6.99
CCS(=O)(=O)N1CCc2c(CN(C)Cc3ccco3)cncc2C1	20.2
CN1N=C(c2nc(Cc3cccc(Br)c3)no2)CCC1=O	25.4
Cn1ccc(C(=O)NCc2cccc(NC(=O)C3CCC3)c2)cc1=O	61.1
Cc1cc(C)nc(NC2CC(=O)N(C)C2)n1 (configuration not stated)	63.3
COc1cc2nc(NCc3scnc3C)nc(N)c2cc1OC	45
O=C(NCCNc1ncccn1)C1CCCC1	26.4
Fc1cccc(Cl)c1CN1CCC(c2n[nH]c3ncccc23)CC1	24.4
Cc1ccc(S(=O)(=O)N2CCCCC(N3CCN(C)CC3)C2)cc1F (configuration not stated)	71.3
CS(=O)(=O)NCc1nnc2n1CCN(Cc1ccc(F)cc1)C2	15.9
CC(=O)N[C@@H]1CN(C(=O)c2ccc[nH]2)C[C@H]1c1ccc(C)o1	45.1
Cc1nc(C2CCCN(C(=O)CCCn3cccn3)C2)sc1C (configuration not stated)	-23.9
Cc1ncccc1Oc1ncnc(N2CCC3(CCCO3)CC2)c1C	-5.12
CCc1cc(NCCNC(C)=O)nc(N2CCCC2)n1	48.2
Cn1cc(CN2CCC3(C2)CN(Cc2ccsc2)C3)cn1	-3.19
CN(C)C(=O)C1CCC2(CCN(C(=O)Nc3ccc(F)cc3)CC2)O1 (configuration not stated)	31.2
CC(NCCCn1cccn1)c1ccc(N2CCCS2(=O)=O)cc1 (configuration not stated)	5.58
CCN(Cc1ccccn1)C1CCN(c2ccccc2)C1=O (configuration not stated)	-31.1
COc1ccc(-c2cc(C(=O)NCCn3ccnc3)n(C)n2)cc1	-5.8

Compound	INHIBITION [%]
c1cc(CN2CCc3ncc(CN4CCOCC4)n3CC2)cs1	-36
C/C=C(\C)CN1C[C@H](NC(=O)CN2CCCC2=O)[C@@H](c2ccc(C)o2)C1	18.3
CC(C)(C)n1ncc2c1NC(=O)CC2c1ccc(C#N)cc1 (configuration not stated)	-1.04
Cc1nc(CN2CCCC(Nc3ncnc4ccsc34)C2)no1 (configuration not stated)	79.1
Cc1noc(CN(Cc2ccco2)Cc2cccc3c2OCO3)n1	30.3
COc1ccc(NC(=O)CCSc2ccc3nncn3n2)c(OC)c1	28.1
CN(C)S(=O)(=O)N1CCCCCC1c1cc(-c2ccc(F)cc2)no1 (configuration not stated)	38.4
CCn1nc(C)c2c1cnn2CCNS(=O)(=O)Cc1ccccc1	47.4
Cc1cc(N2CCC(N(C)C(=O)Nc3ccccc3)CC2)nc(C)n1	4.71
Cn1c(CN2CCC(OCc3cccnc3)CC2)cc2ccccc21	56.2
COCc1ccccc1C(=O)N(C)Cc1ncc(C)c(OC)c1C	50.1
Fc1ccc(C(CNc2ccncn2)N2CCCC2)cc1 (configuration not stated)	45
COCC(=O)NCc1nn(CCN2CCCC2)c(=O)c2ccccc12	31.3
COCCNC(=O)[C@H]1CN(Cc2scnc2C)C[C@H]2OCC[C@@H]12	-44.8
O=C(CCc1ccccn1)N1CCCC1	-8.11
Cc1cccc(CN2C[C@@H]3CN(C(=O)c4cnoc4C)C[C@@H]3C2=O)n1	1.34
CCOc1ccc(Oc2cc(N)ccn2)cc1	-55.5
Cc1cnn(CC(C)NCC(=O)Nc2ccc(Cl)cn2)c1 (configuration not stated)	-100
CC(=O)Nc1ccc(-n2ccc3nc(N4CCCC4)ncc3c2=O)cc1	80.5
COCCC(=O)N1CCC2(CN(Cc3cccc(F)c3)C2)C1	4.27
CC(NC(=O)NCCCN(C)S(C)(=O)=O)c1cccnc1 (configuration not stated)	-9.37
O=C(O)CCn1ccc2cc(Br)ccc21	24.7

Compound	INHIBITION [%]
O=C([C@@H]1CC[C@@H]2[C@@H](CCN2c2ccncn2)O1)N1CCCCO1	5.68
O=C(CCc1ccc2c(c1)OCO2)N1CCCCC1Cn1cccn1 (configuration not stated)	-0.219
O=C(Nc1cc(Cl)ccc1N1CCCCC1)c1ccccn1	56.3
Cc1cc(=O)n2nc(-c3cccs3)nc2n1CC(=O)NC(C)C	67.3
O=C(c1cc(Cl)c[nH]1)N1CCN(CCc2ccccn2)CC1	9.79
CC1=C(C#N)C(=O)NC(=O)/C1=C\c1c(C)[nH]n(-c2ccccc2)c1=O	-25.6
COc1ccc(S(=O)(=O)NCC(O)c2sccc2C)cc1C (configuration not stated)	6.34
COc1ccc(OCC(=O)NS(=O)(=O)c2ccc(Cl)s2)cc1	17.7
Cn1ccnc1-c1cn(Cc2cn3c(n2)SCC3)nn1	5.75
COC(=O)COc1c(F)cc(Br)cc1C(C)=O	8.24
CCN1Cc2ccccc2CC2(CCN(C)CC2)C1=O	26.5
CCCS(=O)(=O)NC1CCc2c(ccc(=O)n2CC2CC2)C1 (configuration not stated)	43.9
Cc1nc(C)c(C(=O)NCCn2nc3ccccn3c2=O)s1	4.283
O=C(c1ccoc1)N1CCOC2(COCCN(c3ncccn3)C2)C1 (configuration not stated)	46.6
CCn1cnnc1CNC(=O)Cc1ccc2c(c1)OCCO2	1.78
COc1ccc(F)cc1CSCC(=O)N(CCC#N)CCC#N	-28.8
Cc1noc(C)c1-c1cc(C2CCNCC2)ccn1	20.8
O=C(c1ccc2[nH]cnc2c1)N1CCC(Oc2ccccn2)CC1	35.2
Cc1nc(C)n(CC2CCCN(Cc3nc(C4CC4)no3)C2)n1 (configuration not stated)	60.6
CCSCCNC(=O)c1ccc(S(=O)(=O)N2C[C@H]3C[C@@H]2CN3)cc1	9.91
NCCC(=O)N1CCC2(CC1)CN(C(=O)c1ccc(Cl)cc1)CCO2	16.8
O=C1NC2(CCN(Cc3nccs3)CC2)CC1c1ccncc1 (configuration not stated)	48.9

Compound	INHIBITION [%]
CCc1cccc(N2CCC(NC(=O)C3CCCO3)CC2)c1 (configuration not stated)	48.2
Cc1cccc(CN2C(=O)CC[C@@H]3[C@H]2CCN3Cc2cccnc2)n1	31.1
CCS(=O)(=O)c1ccccc1N1CCC(NC(C)=O)CC1	6
COc1c(CNCc2ccc(N3CCCC3)nc2)c(C(C)C)nn1C	7.95
CN(C)CCN1CCO[C@H]2CCN(C(=O)c3cccs3)CC[C@@H]21	54.1
COc1ccc(NC(=O)CCC(C)C)c(N2CCN(C(C)=O)CC2)n1	68.8
COc1ccc(N2CCN(CC(O)c3ccc(C)cc3C)CC2)cc1 (configuration not stated)	41.6
Cc1noc(CNC(=O)NCC2(C)CCCc3ccccc32)n1 (configuration not stated)	6.29
O=S(=O)(C1CC1)N1CCC2(CN(c3ccccn3)C2)C1	24.9
Cc1cncc(C(=O)N2C[C@@H]3CN(S(C)(=O)=O)CCO[C@@H]3C2)c1	-7.24
Cn1ccc2ccnc(CC3CN(C(=O)c4cscn4)C3)c21	3.91
COc1ncc(CN2CCCC2c2[nH]ncc2C(=O)N(C)C)cn1 (configuration not stated)	3.48
CN1CCC(Cc2cnc(CNC(=O)Cc3cccc(F)c3)cn2)CC1	26.75
Cc1cccc(C)c1NC(=O)CC(CN1CCN(C)CC1)C(=O)O (configuration not stated)	5.21
O=C1NCCCc2[nH]c(C3CCN(C(=O)C4CC4)CC3)nc21	10.4
CC(=O)N1CCOC(c2c(C(=O)NC(C)(C)C)sc3ccccc23)C1 (configuration not stated)	-84.7
O=S(=O)(NC1CCC12CCN(CC1CCOCC1)CC2)c1ccccc1 (configuration not stated)	36.4
CC(Cn1cncn1)Nc1ccc(-c2nccn2C)nn1 (configuration not stated)	9.91
CCOCCN1CCc2cncnc2C1	53.3
